Measurements from PubChem BioAssay (Tox21).
“And” between values parts separate entries of the source, which are not always exact repeats. Equal entries are not always repeated. The source holds several records for some structures; these can differ, active in one and inactive in another. The source made the active and inactive calls. Unless noted, calls come from the whole dose curve; as a rule, active = well fitted curve in the direction sought with a large enough effect in the repeat runs; inconclusive = weak or mixed curves; inactive = no such curve, though single readings can be large; an effect the other way counts as inactive or inconclusive.

Tests used:
[1] = qHTS assay for small molecule disruptors of the mitochondrial membrane potential (AID 720635); note: potency is the fitted concentration of half-maximal effect
In short: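 HepG2 cells exposed to compound 1 hr at 37C, then Mito-MPS dye 30 min. Ratio read of aggregate (540/590 nm) versus monomer (490/535 nm) fluorescence.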

[2] = qHTS assay to test for compound auto fluorescence at 590 nm (red) in HEK293 cell free culture (AID 720683)
In short: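 Cell-free wells of DMEM with 10% FBS received compound, and intrinsic fluorescence was read at excitation/emission 540/590 nm. Values expressed as equivalence to Rose Bengal sodium.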

[3] = qHTS assay for identifying genotoxic compounds that show differential cytotoxicity against isogenic chicken DT40 cell lines with known DNA damage response pathways - Rev3 mutant cell line (AID 743014); note: nearly all actives have a fitted effect of over 55% in size; note: potency is the fitted concentration of half-maximal effect
[4] = qHTS assay to identify small molecule antagonists of the androgen receptor (AR) signaling pathway - cell viability counter screen (AID 743033; note: nearly all actives have a fitted effect of over 45% in size; note: potency is the fitted concentration of half-maximal effect)
[5] = qHTS assay to identify small molecule antagonists of the androgen receptor (AR) signaling pathway using the MDA cell line - cell viability counter screen (AID 743041; note: nearly all actives have a fitted effect of over 45% in size; note: potency is the fitted concentration of half-maximal effect)
In short: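 Compound exposure lasted 16 h at 37C in MDA-kb2 AR-luc cells stimulated with R1881. Protease-based CellTiter-Fluor reagent was applied for the final 30 min and fluorescence measured.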

[6] = qHTS assay to identify small molecule antagonists of the thyroid receptor (TR) signaling pathway (AID 743065); note: nearly all actives have a fitted effect of over 55% in size; note: potency is the fitted concentration of half-maximal effect
In short: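 GH3.TRE-Luc rat pituitary cells (two TREs driving luciferase) were dosed with compound, then stimulated with 1 nM T3 (final) for 23.5 h at 37 C. ONE-Glo luminescence was the read-out, with CellTiter-Fluor fluorescence as the cytotoxicity counter-screen.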

[7] = target: Estrogen receptor (Homo sapiens) (UniProt P03372); assay: qHTS assay to identify small molecule agonists of the estrogen receptor alpha (ER-alpha) signaling pathway (AID 743075; calls by dose curve;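 note: HEK293 GripTite cells with ER-alpha and UAS-driven beta-lactamase reporter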; note: potency is the fitted concentration of half-maximal effect)
[8] = qHTS assay to identify small molecule antagonists of the estrogen receptor alpha (ER-alpha) signaling pathway using the BG1 cell line - cell viability counter screen (AID 743081);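 note: compound given together with 17beta-estradiol as the ER stimulus; series mostly up to about 70 µM; nearly all actives have a fitted effect of over 45% in size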
[9] = qHTS assay to identify aromatase inhibitors - cell viability counter screen (AID 743084);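 note: cells stimulated with testosterone during compound exposure; nearly all actives have a fitted effect of over 55% in size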; note: potency is the fitted concentration of half-maximal effect
[10] = qHTS assay to identify small molecule that activate the aryl hydrocarbon receptor (AhR) signaling pathway - cell viability counter screen (AID 743086); note: nearly all actives have a fitted effect of over 45% in size; note: potency is the fitted concentration of half-maximal effect
In short: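 HepG2-AhR-luc (HG2L7.5c1) cells, 4000/well, treated 24 h at 37 C with compound; viability measured as CellTiter-Fluor fluorescence after 30 min in the same wells as the luciferase read.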

[11] = qHTS assay for small molecule activators of the heat shock response signaling pathway (AID 743210; active = well fitted activation curve with a large enough effect in the signal ratio in the repeat runs, with a control signal flat, not every such curve was filed as active; inconclusive = weak or mixed curves; the % refers to the signal ratio; note: potency is the fitted concentration of half-maximal effect;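 for activation: HeLa cells with beta-lactamase reporter driven by heat shock elements; series mostly up to about 63 µM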)
In short: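 Following overnight attachment, HSE-bla HeLa cells received test compounds for 5 h at 37 C; beta-lactamase activity was then detected via FRET substrate fluorescence.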

[12] = target: Peroxisome proliferator-activated receptor delta (Homo sapiens) (UniProt Q03181); assay: qHTS assay to identify small molecule antagonists of the peroxisome proliferator-activated receptor delta (PPARd) signaling pathway (AID 743215; active = well fitted inhibition curve with a large enough effect in the signal ratio in the repeat runs, not every such curve was filed as active; inconclusive = weak or mixed curves, or effect the other way; inactive = no such curve, though single readings can be large or run the other way; the % refers to the signal ratio;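 note: cells stimulated with agonist L165041 at 300 nM final during compound exposure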; note: potency is the fitted concentration of half-maximal effect)
In short: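 HEK293H GeneBLAzer PPARd UAS-bla reporter cells; cpd + L165041 300 nM final, 17 h 37 C; LiveBLAzer B/G FRET substrate 2 h RT; fluorescence intensity read-out. Antagonist mode.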

[13] = qHTS assay to identify small molecule antagonists of the farnesoid-X-receptor (FXR) signaling pathway - cell viability counter screen (AID 743221; active = well fitted cell-killing curve with a large enough effect in the repeat runs, not every such curve was filed as active; inconclusive = weak or mixed curves, or effect the other way; inactive = no such curve, though single readings can be large or run the other way; note: nearly all actives have a fitted effect of over 50% in size; note: potency is the fitted concentration of half-maximal effect)
In short: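 GeneBLAzer FXR-UAS-bla HEK 293T cells, compound plus chenodeoxycholic acid (50 uM final), 16 h at 37 C. CellTiter-Glo added to the same wells after the beta-lactamase read; luminescence read after 30 min at room temperature as viability.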

[14] = target: Progesterone receptor (Homo sapiens) (UniProt P06401); assay: qHTS assay to identify small molecule antagonists of the progesterone receptor (PR) signaling pathway (AID 1346795; active = well fitted inhibition curve with a large enough effect in the signal ratio in the repeat runs, not every such curve was filed as active; inconclusive = weak or mixed curves; the % refers to the signal ratio; note: potency is the fitted concentration of half-maximal effect)
In short: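 PR-UAS-bla HEK293T cells with beta-lactamase reporter under UAS control, in 2% charcoal-stripped FBS, treated with compounds plus 1 nM promegestone (R5020, final) for 16 hr at 37C. Read-out: FRET beta-lactamase substrate fluorescence after 2 hr at room temperature.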

[15] = target: Androgen receptor (Homo sapiens) (UniProt P10275); assay: qHTS assay to identify small molecule antagonists of the androgen receptor (AR) signaling pathway using the MDA cell line in the presence of 0.5 nM R1881 (AID 1259243); note: nearly all actives have a fitted effect of over 50% in size; note: potency is the fitted concentration of half-maximal effect
In short: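 MDA-kb2, MMTV-luc (AR/GR elements); 3,000 cells/well; cpd + 0.5 nM R1881 final; 16 hr 37C, 0% CO2; ONE-Glo 30 min RT; luminescence.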

[16] = target: Estrogen receptor beta (Homo sapiens) (UniProt Q92731); assay: qHTS assay to identify small molecule antagonists of the estrogen receptor beta (ER-beta) signaling pathway (AID 1259378; active = well fitted inhibition curve with a large enough effect in the signal ratio in the repeat runs, not every such curve was filed as active; inconclusive = weak or mixed curves, or effect the other way; inactive = no such curve, though single readings can be large or run the other way; the % refers to the signal ratio; note: potency is the fitted concentration of half-maximal effect)
In short: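 ER-beta-UAS-bla HEK293T cells in 2% charcoal-stripped FBS medium treated with compound plus 1nM final 17-beta-estradiol for 16 hr at 37C. Beta-lactamase reporter read by FRET substrate fluorescence after 2 hours at room temperature.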

[17] = target: Androgen receptor (Homo sapiens) (UniProt P10275); assay: qHTS assay to identify small molecule agonists of the androgen receptor (AR) signaling pathway in the presence of an antagonist (AID 1259381; calls by dose curve; note: nearly all actives have a fitted effect of over 15% in size; note: potency is the fitted concentration of half-maximal effect)
In short: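 Luciferase read-out (ONE-Glo, 30min room temperature) in MDA-kb2 MMTV-reporter cells; agonist mode run in presence of AR antagonist nilutamide, 3.0uM final. Compounds tested as 15-point series, 16hr exposure at 37C, 0% CO2.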

[18] = qHTS assay for small molecules that induce genotoxicity in human embryonic kidney cells expressing luciferase-tagged ATAD5 - cell viability (AID 651634; calls by dose curve; note: nearly all actives have a fitted effect of over 25% in size; note: potency is the fitted concentration of half-maximal effect)
In short: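 HEK293T ATAD5-luc cells, 2,000/well; compound 15.5 hr, 37C/5% CO2; CellTiter-Fluor 30 min, 37C; fluorescence read.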

[19] = qHTS assay to test for compound auto fluorescence at 460 nm (blue) in HepG2 cell free culture (AID 720685)
In short: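 Cell-free plates of MEM plus 10% FBS received 23 nL compound or DMSO vehicle; blue-channel (405/460 nm) intensity scored against triamterene as reference fluorophore.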

[20] = target: Nuclear receptor ROR-gamma (Homo sapiens) (UniProt P51449); assay: qHTS assay to identify small molecule antagonists of the retinoid-related orphan receptor gamma (ROR-gamma) signaling pathway (AID 1159521; note: nearly all actives have a fitted effect of over 50% in size; note: potency is the fitted concentration of half-maximal effect)
In short: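 Tet-on ROR-gamma CHO cells with ROR response element-luciferase reporter; compounds added 2 hr before 1 uM doxycycline induction, then 16 hr at 37 C. Antagonism scored as decreased ONE-Glo luminescence.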

Measured: Potency

Chain of Androgen receptor (Homo sapiens) (P10275 whole entry, looked up): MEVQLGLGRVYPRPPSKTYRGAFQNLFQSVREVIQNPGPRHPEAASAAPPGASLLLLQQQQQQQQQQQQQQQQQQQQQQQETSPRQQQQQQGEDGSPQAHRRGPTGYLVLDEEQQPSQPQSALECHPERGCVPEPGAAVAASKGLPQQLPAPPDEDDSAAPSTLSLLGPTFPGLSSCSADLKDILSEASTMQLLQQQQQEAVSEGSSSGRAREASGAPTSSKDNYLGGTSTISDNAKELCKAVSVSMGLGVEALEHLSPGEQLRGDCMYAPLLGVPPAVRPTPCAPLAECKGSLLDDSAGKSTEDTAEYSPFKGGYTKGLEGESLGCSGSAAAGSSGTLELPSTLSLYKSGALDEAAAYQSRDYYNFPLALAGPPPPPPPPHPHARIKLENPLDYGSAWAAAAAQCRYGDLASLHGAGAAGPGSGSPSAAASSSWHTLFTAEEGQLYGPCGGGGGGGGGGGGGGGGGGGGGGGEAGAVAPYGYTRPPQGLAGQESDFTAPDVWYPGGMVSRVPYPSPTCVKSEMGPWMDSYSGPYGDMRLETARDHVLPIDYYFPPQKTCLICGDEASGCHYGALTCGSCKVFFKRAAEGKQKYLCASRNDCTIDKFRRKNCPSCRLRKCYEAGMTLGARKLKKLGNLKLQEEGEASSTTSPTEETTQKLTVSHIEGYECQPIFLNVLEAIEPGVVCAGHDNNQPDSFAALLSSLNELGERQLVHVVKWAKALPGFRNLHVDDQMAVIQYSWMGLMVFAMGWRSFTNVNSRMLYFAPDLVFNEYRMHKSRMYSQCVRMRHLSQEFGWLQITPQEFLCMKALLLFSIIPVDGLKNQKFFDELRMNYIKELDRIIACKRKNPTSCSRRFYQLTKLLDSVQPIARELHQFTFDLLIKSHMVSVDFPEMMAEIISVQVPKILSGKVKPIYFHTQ
Chain of Peroxisome proliferator-activated receptor delta (Homo sapiens) (Q03181 whole entry, looked up): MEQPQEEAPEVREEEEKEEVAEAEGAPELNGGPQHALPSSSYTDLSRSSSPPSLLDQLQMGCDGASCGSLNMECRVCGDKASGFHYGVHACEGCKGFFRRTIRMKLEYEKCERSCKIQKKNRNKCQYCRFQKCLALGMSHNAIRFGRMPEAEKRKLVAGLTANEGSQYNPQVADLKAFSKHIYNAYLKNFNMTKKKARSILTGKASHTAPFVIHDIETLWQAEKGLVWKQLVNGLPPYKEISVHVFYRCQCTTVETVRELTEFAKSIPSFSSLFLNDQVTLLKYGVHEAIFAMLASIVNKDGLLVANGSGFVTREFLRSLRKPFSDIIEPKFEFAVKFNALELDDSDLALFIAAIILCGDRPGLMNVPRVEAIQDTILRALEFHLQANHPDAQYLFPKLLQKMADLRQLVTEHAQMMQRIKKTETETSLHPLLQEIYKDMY
Chain of Progesterone receptor (Homo sapiens) (P06401 whole entry, looked up): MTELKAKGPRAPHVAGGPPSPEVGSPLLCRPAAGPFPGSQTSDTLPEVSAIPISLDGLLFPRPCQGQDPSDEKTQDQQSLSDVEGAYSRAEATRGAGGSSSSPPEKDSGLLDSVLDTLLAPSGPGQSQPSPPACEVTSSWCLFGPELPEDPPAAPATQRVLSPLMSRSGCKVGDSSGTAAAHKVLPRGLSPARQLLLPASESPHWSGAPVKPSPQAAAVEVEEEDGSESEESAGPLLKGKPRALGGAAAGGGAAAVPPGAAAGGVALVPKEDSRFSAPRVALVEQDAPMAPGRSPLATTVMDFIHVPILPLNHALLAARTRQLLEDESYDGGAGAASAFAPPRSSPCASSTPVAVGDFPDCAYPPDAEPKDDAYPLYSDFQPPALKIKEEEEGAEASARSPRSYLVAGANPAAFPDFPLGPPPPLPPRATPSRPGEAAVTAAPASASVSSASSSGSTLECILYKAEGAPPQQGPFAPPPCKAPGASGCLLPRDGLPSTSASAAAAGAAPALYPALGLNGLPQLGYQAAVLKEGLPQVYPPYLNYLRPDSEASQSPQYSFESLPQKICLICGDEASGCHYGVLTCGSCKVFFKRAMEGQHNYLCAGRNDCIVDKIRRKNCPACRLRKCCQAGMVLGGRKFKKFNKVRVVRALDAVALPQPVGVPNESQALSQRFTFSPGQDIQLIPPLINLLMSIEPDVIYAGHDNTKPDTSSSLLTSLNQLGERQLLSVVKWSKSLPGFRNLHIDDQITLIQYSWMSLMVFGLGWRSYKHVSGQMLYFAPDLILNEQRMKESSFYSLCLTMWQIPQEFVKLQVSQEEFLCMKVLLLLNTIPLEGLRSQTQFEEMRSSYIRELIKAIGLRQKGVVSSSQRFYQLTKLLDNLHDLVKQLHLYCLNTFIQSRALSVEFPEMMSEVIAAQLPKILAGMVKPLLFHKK
Chain of Estrogen receptor beta (Homo sapiens) (Q92731 whole entry, looked up): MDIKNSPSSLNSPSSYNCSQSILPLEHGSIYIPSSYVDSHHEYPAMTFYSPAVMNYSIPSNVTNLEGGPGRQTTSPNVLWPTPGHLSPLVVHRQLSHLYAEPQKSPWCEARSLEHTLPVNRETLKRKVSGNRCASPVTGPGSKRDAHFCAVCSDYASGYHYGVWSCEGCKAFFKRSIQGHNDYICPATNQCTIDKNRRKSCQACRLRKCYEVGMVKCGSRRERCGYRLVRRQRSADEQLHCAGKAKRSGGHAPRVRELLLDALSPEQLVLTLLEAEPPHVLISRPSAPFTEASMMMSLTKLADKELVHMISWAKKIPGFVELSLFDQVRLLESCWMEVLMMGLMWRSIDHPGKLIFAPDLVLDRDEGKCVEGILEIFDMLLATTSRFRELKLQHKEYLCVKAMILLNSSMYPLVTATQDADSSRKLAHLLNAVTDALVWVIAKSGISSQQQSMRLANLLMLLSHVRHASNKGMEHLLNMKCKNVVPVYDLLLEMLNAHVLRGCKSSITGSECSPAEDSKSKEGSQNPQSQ
Chain of Estrogen receptor (Homo sapiens) (P03372 whole entry, looked up): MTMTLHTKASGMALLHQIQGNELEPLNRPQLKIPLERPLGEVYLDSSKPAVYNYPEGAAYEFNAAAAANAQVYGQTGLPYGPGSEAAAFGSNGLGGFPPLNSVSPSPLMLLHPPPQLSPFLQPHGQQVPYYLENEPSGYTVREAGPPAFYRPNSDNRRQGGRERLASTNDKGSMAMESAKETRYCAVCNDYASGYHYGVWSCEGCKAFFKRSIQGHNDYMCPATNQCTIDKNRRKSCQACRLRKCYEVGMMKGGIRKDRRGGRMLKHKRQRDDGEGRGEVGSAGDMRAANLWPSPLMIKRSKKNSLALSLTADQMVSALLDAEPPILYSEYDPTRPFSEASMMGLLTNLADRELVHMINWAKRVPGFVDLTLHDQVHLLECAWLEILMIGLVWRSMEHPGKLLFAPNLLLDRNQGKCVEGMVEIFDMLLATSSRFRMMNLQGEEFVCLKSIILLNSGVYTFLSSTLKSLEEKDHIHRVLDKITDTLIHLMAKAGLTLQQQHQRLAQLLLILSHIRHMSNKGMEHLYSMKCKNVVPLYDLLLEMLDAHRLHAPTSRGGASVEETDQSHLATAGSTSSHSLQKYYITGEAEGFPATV

O=C1C(I)=CC(=C(c2cc(I)c(O)c(I)c2)c2ccccc2C(=O)O)C=C1I
active: [1] 8.41 µM and 4.22 µM | [6] 29.8 µM and 23.7 µM | [14] 29.8 µM
inactive: [2] | [3] | [4] | [5] | [7] | [8] | [9] | [10] | [11] | [12] | [13]

ClC(Cl)=C(c1ccc(Cl)cc1)c1ccccc1Cl
inactive: [17]
active: [15] 9.69 µM | [16] 6.86 µM

O=C(Nc1ccccc1-c1ccc(Cl)cc1)c1cccnc1Cl
active: [6] 57.8 µM
inactive: [18] | [2] | [19] | [7] | [8] | [9] | [10] | [20]

Oc1c(I)cc(I)cc1I
active: [14] 30.6 µM
inactive: [15] | [17]

CO/C=C(/C(=O)OC)c1ccccc1Oc1cc(Oc2ccccc2C#N)ncn1
inactive: [2] | [19] | [7] | [11] | [17]
active: [18] 7.31 µM | [1] 2.31 µM | [3] 0.103 µM | [5] 21.7 µM | [9] 58.1 µM | [10] 37.6 µM | [20] 0.581 µM | [15] 5.81 µM

N#Cc1cc([N+](=O)[O-])ccc1N
inactive: [16]

O=C(c1ccccc1)C(Cl)Cl
active: [20] 27.3 µM | [15] 4.33 µM
inactive: [17]

ClC1=C(Cl)[C@]2(Cl)[C@@H]3[C@@H](Cl)[C@H]4O[C@H]4[C@@H]3C1(Cl)C2(Cl)Cl
inactive: [18] | [19] | [4] | [5] | [7] | [8] | [9] | [10] | [12] | [13] | [16]
active: [1] 27.3 µM | [3] 34.4 µM | [6] 54.5 µM

Nc1ccc([N+](=O)[O-])cc1
inactive: [2] | [20]
active: [18] 54.5 µM | [1] 1.37 µM | [3] 13.3 µM | [4] 54.9 µM | [5] 30.6 µM | [6] 61.1 µM | [10] 40.9 µM | [15] 8.63 µM | [17] 61.1 µM

O=[N+]([O-])c1c(Cl)c(Cl)cc(Cl)c1Cl
inactive: [18] | [4] | [6] | [9] | [11] | [13] | [14]

CC(c1ccccc1)(c1ccc(O)cc1)c1ccc(O)cc1
active: [20] 48.6 µM

COc1ccc(C(c2ccc(OC)cc2)C(Cl)(Cl)Cl)cc1
inactive: [18] | [2] | [19] | [8] | [10] | [13]
active: [1] 13.7 µM | [6] 24.2 µM | [7] 19.4 µM [inconclusive] | [20] 48.3 µM

CCN(CC)C(=O)Cl
inactive: [20] | [15] | [16] | [17] | [14]

Cc1cc(C(C)(C)c2ccc(O)c(C)c2)ccc1O
active: [1] 6.53 µM | [15] 4.62 µM
inactive: [2] | [19] | [3] | [5] | [8] | [11] | [13] | [17]

Cc1ccc(N(SC(F)(Cl)Cl)S(=O)(=O)N(C)C)cc1
inactive: [2] | [19] | [17]
active: [1] 17.2 µM | [4] 3.47 µM | [5] 54.5 µM | [6] 2.17 µM | [9] 34.4 µM | [10] 48.6 µM | [13] 19.5 µM | [15] 15.4 µM | [16] 13.7 µM

CC1COC(Cn2cncn2)(c2ccc(Oc3ccc(Cl)cc3)cc2Cl)O1 (stereo unspecified)
active: [1] 61.1 µM | [4] 21.9 µM | [6] 12.2 µM | [12] 49 µM | [16] 27.3 µM | [14] 24.3 µM
inactive: [2] | [19] | [11]

COc1cc(OC)c(OC)cc1C=O
active: [3] 34.3 µM | [9] 59.3 µM
inactive: [18] | [19] | [5] | [7] | [8] | [13] | [20] | [16] | [17]

Cc1nnc2n1-c1sc(CCc3ccc(CC(C)C)cc3)cc1C(c1ccccc1Cl)=NC2C (stereo unspecified)
inactive: [2] | [19] | [4] | [7] | [9] | [10]
active: [1] 21.1 µM | [3] 16.8 µM | [6] 11.9 µM | [20] 29.8 µM

OC(Cc1ccccc1Cl)(Cn1[nH]cnc1=S)C1(Cl)CC1 (stereo unspecified)
inactive: [17]
active: [15] 54.5 µM | [14] 24.3 µM

ClC1=C(Cl)C(Cl)(Cl)C(Cl)=C1Cl
active: [11] 52.9 µM

CCOC(=O)C(O)(c1ccc(Cl)cc1)c1ccc(Cl)cc1
44.1 µM (active) and inactive: [13]
active: [1] 4.37 µM and 24.3 µM | [3] 2.19 µM and 24.3 µM | [4] 7.84 µM | [5] 61.8 µM | [6] 4.91 µM and 61.1 µM | [9] 6.18 µM | [15] 13.8 µM and 21.7 µM | [16] 30.9 µM and 54.5 µM | [14] 13.8 µM and 13.7 µM
61.8 µM (active) and inactive: [10]
inactive: [7] | [8] | [11] | [17]

CNC(=O)Oc1cc(C)c(SC)c(C)c1
active: [17] 12.2 µM | [14] 27.3 µM

CCCCC(CC)COC(=O)CCCCC(=O)OCC(CC)CCCC (stereo unspecified)
inactive: [12]

CN1CSC(=S)N(C)C1
inactive: [18] | [1] | [2] | [19] | [7] | [8]
active: [3] 5.42 µM and 5.43 µM | [4] 5.47 µM and 3.46 µM | [5] 24.3 µM | [6] 3.05 µM and 3.85 µM | [9] 10.8 µM and 27.2 µM | [13] 12.3 µM | [20] 964 nM and 2.16 µM | [16] 24.2 µM | [14] 19.2 µM and 8.61 µM

O=S(=O)(C(Cl)(Cl)Cl)C(Cl)(Cl)Cl
active: [15] 17.2 µM
inactive: [17] | [14]

Cc1cc(C)c(C(=O)P(=O)(c2ccccc2)c2ccccc2)c(C)c1
inactive: [17]
active: [20] 61.1 µM | [15] 54.5 µM

OCC(c1ccc(Cl)cc1)c1ccc(Cl)cc1
active: [1] 27.3 µM | [3] 1.93 µM | [4] 43.6 µM | [6] 61.1 µM
inactive: [18] | [2] | [19] | [7] | [8] | [10] | [13]

Nc1ccc(Cl)cc1[N+](=O)[O-]
inactive: [11]

c1ccc2c(c1)Sc1ccccc1N2CC1CN2CCC1CC2 (stereo unspecified)
inactive: [8] | [9]
active: [3] 11.9 µM | [12] 11.9 µM | [13] 18.8 µM | [14] 26.6 µM

Clc1ccccc1-c1ccccc1Cl
inactive: [18] | [2] | [19] | [4] | [5] | [8] | [10] | [11] | [12] | [13] | [14]
active: [1] 19.6 µM

Cc1cccc([N+](=O)[O-])c1C
inactive: [12]

Brc1ccc(Br)c(Br)c1
inactive: [11]

Nc1ccc(Cl)cc1Cl
inactive: [11]

C=CC(=O)OCCCCCCCC(C)C
inactive: [16]

Fc1c(F)c(F)c(Br)c(F)c1F
inactive: [12]

C=CC(=O)OCCCC
inactive: [12]

Cc1ccccc1N=O
inactive: [12]
